In PubChem BioAssay AID588790 (National Center for Advancing Translational Sciences (NCATS), 2011):
Out of some 1,200 compounds screened, about 85 (7%) were called active. Many of the other results were omitted from the sample, so actives are more common in it than they were. Unmarked numbers belong to inactive results. Calls come from the whole dose curve.

target: Beta-2 adrenergic receptor (Homo sapiens) (UniProt P07550); assay: qHTS assay of beta-arrestin-biased ligands of beta2-adrenergic receptor: Hit Validation with GloSensor; conditions: W9-Glo22F cells, GloSensor cAMP luminescence, beta2AR agonism; activation: at 46.1 µM (top of the series); for activation: 0% is about no effect
Excerpt: The concept of biased agonism is an emerging concept of molecular pharmacology which proposes that seven transmembrane receptors (7TMRs) or G protein-coupled receptors (GPCRs), exist in multiple signaling conformations and complexes and that ligands (either agonists or antagonists) can induce signaling biased responses for distinct signal transduction cascades.
Furthermore, accumulating evidence over the last decade has drawn attention to a novel function of beta-arrestins as signal transducers that scaffold various signaling molecules upon activation of 7TMRs. […] This beta-arrestin-biased signaling presumably leads to distinct physiological outcomes from those by G protein activation.
Additionally, the active receptor conformations which […] on this beta-arrestin signaling are likely different from those activating G protein signaling
The goal of this screening project is to discover and optimize novel beta-arrestin-biased ligands for beta2-AR signaling. A luminescent cell-based assay for beta2-AR-mediated agonism, known as the Tango assay, has been validated in which ligand binding of a recombinant beta2-AR and subsequent recruitment of a recombinant beta-arrestin lead to the release of the transcriptional activator tTA, which upregulates transcription of a tTA-responsive luciferase gene. […] After compounds were identified in this primary screen, they were tested in a counter screen that used luminescence as measure through the GloSensor reagent.
NIH Molecular Libraries Probe Production Network [MLPCN]
NIH Chemical Genomics Center [NCGC]
PI: Bryan Roth (UNC) and Bob Lefkowitz (Duke)
2 uL of W9-Glo22F cells are dispensed into a white 1536-well plate. They are incubated overnight at 37 deg C at 5% CO2. 23 nL of compounds and controls are pinned into the wells. Then 2 uL of GloSensor is added and the plate is incubated for 10 min at room temperature.The plates are then read on the ViewLux for luminescence.
Potency is the fitted concentration of half-maximal effect.

Chain of Beta-2 adrenergic receptor (Homo sapiens) (P07550 whole entry, looked up): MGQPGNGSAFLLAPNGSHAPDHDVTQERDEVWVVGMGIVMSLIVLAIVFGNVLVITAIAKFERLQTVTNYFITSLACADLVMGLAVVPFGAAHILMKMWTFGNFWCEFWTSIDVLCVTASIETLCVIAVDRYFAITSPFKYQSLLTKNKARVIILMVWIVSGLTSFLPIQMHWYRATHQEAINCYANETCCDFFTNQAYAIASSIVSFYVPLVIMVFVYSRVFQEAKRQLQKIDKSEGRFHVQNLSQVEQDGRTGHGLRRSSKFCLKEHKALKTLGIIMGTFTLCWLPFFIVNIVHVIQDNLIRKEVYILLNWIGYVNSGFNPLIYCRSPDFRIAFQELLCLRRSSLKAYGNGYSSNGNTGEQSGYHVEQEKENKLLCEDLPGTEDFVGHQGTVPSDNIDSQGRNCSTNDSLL

With `Cc1ccc(C)c(-n2c(SCC(=O)O)nc3sc4c(c3c2=O)CCCC4)c1` the Potency was 23.1 µM (active).
`CC1CCC(NC(=O)c2ccc(S(C)(=O)=O)cc2)CC1` (stereo not given) was tested, and the Potency was 29.1 µM (active).
In the case of `COc1ccc(C(=O)C2CCCN(C/C=C/c3ccccc3OC)C2)c(OC)c1` (stereo not given), the Potency is reported as 18.4 µM (active).
`O=c1[nH]c(CSc2ccccn2)nc2c1cnn2-c1ccccc1` was tested, and the Potency was 11.6 µM (active).
With `CCNc1nc(NC(C)CC)nc(ON=C(C)C)n1` (stereo not given) the Potency was 32.6 µM (active).
`CCCCCC1CC(/C(C)=N/NC(N)=O)OC1=O` (stereo not given) was tested, and the Potency was 29.1 µM (active).

Point of comparison: `O=C(CS(=O)(=O)c1ccccc1)Nc1nc2ccccc2s1`, “activation” value -1.16%. Against it:
- O=C(NCc1ccco1)c1cccn2c(=O)c3c4c(sc3nc12)CCCC4 — higher, 4.8%
- Cc1nc(SCC(=O)N2CCOCC2)c2c3c(sc2n1)CCC3 — higher, 4.96%
- CC1(C)CC(C)(c2ccc(O)cc2O)N(c2cccc(Cl)c2)C(=S)N1 (stereo not given) — higher, 0.459%
- S=c1[nH]c2cc(-c3ccccc3)ccc2o1 — higher, 1.16%
- CC(C)CC(=O)NC(=S)Nc1ccc(Cl)cn1 — lower, -2.33%
- CCCC(=O)NC(=S)Nc1ccc(Cl)cn1 — higher, 2.48%
- COc1cccc(C(=O)C2CCCN(Cc3cccc(-n4nc(C)cc4C)c3)C2)c1 (stereo not given) — higher, 12.8%
- COc1ccc(C(=O)C2CCCN(Cc3cnc(N4CCCC4)s3)C2)cc1OC (stereo not given) — the same, -1.16%
- CCc1cc2c(=O)[nH]c(-c3ccccn3)nc2s1 — higher, 0.306%
- O=c1[nH]c(CSc2cccc[n+]2[O-])nc2ccccc12 — higher, 4.96%
- CCn1c(SCC(=O)N/N=C/C=C\c2ccco2)nc2ccccc21 — higher, 0%
- S=C(NN=C1CCN(Cc2ccccc2)CC1)NC1CCCCC1 — higher, -1.01%
- COc1cccc([C@@H]2Oc3ccc(Br)cc3C(=O)[C@H]2OC(=O)NC2CCCC2)c1 — the same, -1.16%
- CCOc1ccc(C(=O)Nc2ccccc2OC(F)F)cc1 — higher, 0.153%
- O=C(CN1C(=O)C2C3CC(C(Br)C3Br)C2C1=O)N1CCN(Cc2ccccc2)CC1 (stereo not given) — higher, 0.153%
- CN(C)S(=O)(=O)c1cccc(NC(=S)N/N=C/c2ccco2)c1 — higher, 0.306%
- COc1ccc(/C=C/c2ccc3cccc(O)c3n2)c(OC)c1OC — higher, -1.01%
- C/C(CCC1CC(C)(C)OC1=O)=N\NC(N)=S (stereo not given) — lower, -2.48%
- CCCCCOCC1CC(C/C(C)=N/NC(N)=S)C(=O)O1 (stereo not given) — the same, -1.16%
- CS/C(N)=N/N=C/c1cc(C)ccc1O — higher, -0.857%
- CCN(CC)C(=O)[C@H]1CC(CC(=O)NCc2ccc(OC)c(OC)c2)C(=O)N2CCc3c([nH]c4ccccc34)[C@]12C (stereo not given in full) — the same, -1.16%
- O=C(CSc1n[nH]c(=O)n1-c1cccnc1)N1CCOCC1 — the same, -1.16%
- COc1ccc2cc1Oc1ccc(cc1)C[C@H]1c3cc(c(OC)cc3CCN1C)Oc1c(O)c(OC)cc3c1[C@H](C2)N(C)CC3 — the same, -1.16%
